From article PMC11006913
Residue numbers refer to the chain shown, from its start.

How the values were obtained:
Test in all cases: PBM; 200 nM protein, PBS
Settings in all cases: dsDNA, one strand shown
NKX2-4 [1] = molecular target: T1, NKX2-4 (Homo sapiens, UniProt Q9H2Z4 175-261, P217L)
T1 sequence: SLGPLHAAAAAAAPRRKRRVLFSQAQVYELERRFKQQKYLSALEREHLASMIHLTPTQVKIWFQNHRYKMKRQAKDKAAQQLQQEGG

NKX2-4 [2] = molecular target: T2, NKX2-4 (Homo sapiens, UniProt Q9H2Z4 175-261, T231S)
T2 sequence: T1 sequence with L43P, T57S

NKX2-4 [3] = molecular target: T3, NKX2-4 (Homo sapiens, UniProt Q9H2Z4 175-261)
T3 sequence: T1 sequence with L43P

HOXB6 [4] = molecular target: HOXB6 (Homo sapiens, UniProt P17509 132-218, K202E)
HOXB6 (Homo sapiens, UniProt P17509 132-218, K202E), sequence (P17509 132-218 K202E): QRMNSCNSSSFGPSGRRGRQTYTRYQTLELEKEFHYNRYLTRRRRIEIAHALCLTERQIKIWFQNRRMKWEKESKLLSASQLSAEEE

NKX2-4 [5] = molecular target: T4, NKX2-4 (Homo sapiens, UniProt Q9H2Z4 175-261, R246Q)
T4 sequence: T1 sequence with L43P, R72Q

HOXB6 [6] = molecular target: HOXB6 (Homo sapiens, UniProt P17509 132-218)
HOXB6 (Homo sapiens, UniProt P17509 132-218), sequence (P17509 132-218): as the sequence (P17509 132-218 K202E) above, with E71K counted along it

PRRX1 [7] = molecular target: PRRX1 (Homo sapiens, UniProt P54821 80-166, F113S)
PRRX1 (Homo sapiens, UniProt P54821 80-166, F113S), sequence (P54821 80-166 F113S): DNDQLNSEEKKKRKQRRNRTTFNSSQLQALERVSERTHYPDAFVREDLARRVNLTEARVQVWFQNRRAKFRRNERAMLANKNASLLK

PRRX1 [8] = molecular target: PRRX1 (Homo sapiens, UniProt P54821 80-166)
PRRX1 (Homo sapiens, UniProt P54821 80-166), sequence (P54821 80-166): as the sequence (P54821 80-166 F113S) above, with S34F counted along it

PITX2 = PITX2 (Homo sapiens, UniProt Q99697 72-157)
PAX4 [9] = molecular target: T5, PAX4 (Homo sapiens, UniProt O43316 9-242, R200K)
T5 sequence: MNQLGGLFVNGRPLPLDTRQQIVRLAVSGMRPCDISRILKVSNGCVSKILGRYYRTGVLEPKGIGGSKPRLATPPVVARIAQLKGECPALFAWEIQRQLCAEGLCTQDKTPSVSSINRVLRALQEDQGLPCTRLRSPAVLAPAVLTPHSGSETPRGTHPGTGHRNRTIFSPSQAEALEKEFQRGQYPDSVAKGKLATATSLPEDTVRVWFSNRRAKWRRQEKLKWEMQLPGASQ

PAX4 [10] = molecular target: T6, PAX4 (Homo sapiens, UniProt O43316 9-242)
T6 sequence: T5 sequence with K192R

ALX3 [11] = molecular target: ALX3 (Homo sapiens, UniProt O95076 139-225, N203Q)
ALX3 (Homo sapiens, UniProt O95076 139-225, N203Q), sequence (O95076 139-225 N203Q): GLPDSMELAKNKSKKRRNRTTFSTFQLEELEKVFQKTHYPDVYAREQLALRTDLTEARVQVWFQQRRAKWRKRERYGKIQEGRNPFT

PAX4 [12] = molecular target: T7, PAX4 (Homo sapiens, UniProt O43316 9-242, R200Q)
T7 sequence: T5 sequence with K192Q

PAX4 [13] = molecular target: T8, PAX4 (Homo sapiens, UniProt O43316 9-242, F177V)
T8 sequence: T5 sequence with F169V, K192R

ALX3 [14] = molecular target: ALX3 (Homo sapiens, UniProt O95076 139-225)
ALX3 (Homo sapiens, UniProt O95076 139-225), sequence (O95076 139-225): as the sequence (O95076 139-225 N203Q) above, with Q65N counted along it

PAX4 [15] = molecular target: T9, PAX4 (Homo sapiens, UniProt O43316 9-242, F177Y)
T9 sequence: T5 sequence with F169Y, K192R

VAX1 [16] = molecular target: VAX1 (Homo sapiens, UniProt Q5SQQ9 86-172)
VAX1 (Homo sapiens, UniProt Q5SQQ9 86-172), sequence (Q5SQQ9 86-172): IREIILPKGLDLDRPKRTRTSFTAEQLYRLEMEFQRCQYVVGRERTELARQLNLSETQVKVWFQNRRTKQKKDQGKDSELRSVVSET

ALX3 [17] = molecular target: ALX3 (Homo sapiens, UniProt O95076 139-225, L168Q)
ALX3 (Homo sapiens, UniProt O95076 139-225, L168Q), sequence (O95076 139-225 L168Q): as the sequence (O95076 139-225 N203Q) above, with L30Q, Q65N counted along it

ALX3 [18] = molecular target: ALX3 (Homo sapiens, UniProt O95076 139-225, L168V)
ALX3 (Homo sapiens, UniProt O95076 139-225, L168V), sequence (O95076 139-225 L168V): as the sequence (O95076 139-225 N203Q) above, with L30V, Q65N counted along it

VAX1 [19] = molecular target: VAX1 (Homo sapiens, UniProt Q5SQQ9 86-172, T142I)
VAX1 (Homo sapiens, UniProt Q5SQQ9 86-172, T142I), sequence (Q5SQQ9 86-172 T142I): as the sequence (Q5SQQ9 86-172) above, with T57I counted along it

PAX4 [20] = molecular target: T10, PAX4 (Homo sapiens, UniProt O43316 9-242, R227W)
T10 sequence: T5 sequence with K192R, R219W

ALX3 [21] = molecular target: ALX3 (Homo sapiens, UniProt O95076 139-225, N203S)
ALX3 (Homo sapiens, UniProt O95076 139-225, N203S), sequence (O95076 139-225 N203S): as the sequence (O95076 139-225 N203Q) above, with Q65S counted along it

VAX1 [22] = molecular target: VAX1 (Homo sapiens, UniProt Q5SQQ9 86-172, K157R)
VAX1 (Homo sapiens, UniProt Q5SQQ9 86-172, K157R), sequence (Q5SQQ9 86-172 K157R): as the sequence (Q5SQQ9 86-172) above, with K72R counted along it

ACCATTGA
binding signal (NKX2-4 [1]): 11.3 upbm affinity estimate (log intensity, higher = more binding, comparable within an allelic series) | binding signal (NKX2-4 [2]): 11.5 upbm affinity estimate (log intensity, higher = more binding, comparable within an allelic series) | binding signal (NKX2-4 [3]): 11.3 upbm affinity estimate (log intensity, higher = more binding, comparable within an allelic series) | binding signal (HOXB6 [4]): 9.55 upbm affinity estimate (log intensity, higher = more binding, comparable within an allelic series) | binding signal (NKX2-4 [5]): 11.5 upbm affinity estimate (log intensity, higher = more binding, comparable within an allelic series) | binding signal (HOXB6 [6]): 10.2 upbm affinity estimate (log intensity, higher = more binding, comparable within an allelic series)

CGAGCTAG
binding signal (NKX2-4 [1]): 9.46 upbm affinity estimate (log intensity, higher = more binding, comparable within an allelic series) | binding signal (NKX2-4 [2]): 9.32 upbm affinity estimate (log intensity, higher = more binding, comparable within an allelic series) | binding signal (PRRX1 [7]): 9.63 upbm affinity estimate (log intensity, higher = more binding, comparable within an allelic series) | binding signal (NKX2-4 [3]): 9.31 upbm affinity estimate (log intensity, higher = more binding, comparable within an allelic series) | binding signal (NKX2-4 [5]): 9.21 upbm affinity estimate (log intensity, higher = more binding, comparable within an allelic series) | binding signal (PRRX1 [8]): 9.54 upbm affinity estimate (log intensity, higher = more binding, comparable within an allelic series)

CCCGCCTC
binding signal (NKX2-4 [1]): 9.39 upbm affinity estimate (log intensity, higher = more binding, comparable within an allelic series) | binding signal (NKX2-4 [2]): 9.25 upbm affinity estimate (log intensity, higher = more binding, comparable within an allelic series) | binding signal (PRRX1 [7]): 9.33 upbm affinity estimate (log intensity, higher = more binding, comparable within an allelic series) | binding signal (NKX2-4 [3]): 9.39 upbm affinity estimate (log intensity, higher = more binding, comparable within an allelic series) | binding signal (NKX2-4 [5]): 9.31 upbm affinity estimate (log intensity, higher = more binding, comparable within an allelic series) | binding signal (PRRX1 [8]): 8.99 upbm affinity estimate (log intensity, higher = more binding, comparable within an allelic series)

CCTGCGCG
binding signal (NKX2-4 [1]): 9.34 upbm affinity estimate (log intensity, higher = more binding, comparable within an allelic series) | binding signal (NKX2-4 [2]): 9.28 upbm affinity estimate (log intensity, higher = more binding, comparable within an allelic series) | binding signal (NKX2-4 [3]): 9.35 upbm affinity estimate (log intensity, higher = more binding, comparable within an allelic series) | binding signal (NKX2-4 [5]): 9.37 upbm affinity estimate (log intensity, higher = more binding, comparable within an allelic series)

CCCGGCCC
binding signal (NKX2-4 [1]): 9.77 upbm affinity estimate (log intensity, higher = more binding, comparable within an allelic series) | binding signal (NKX2-4 [2]): 9.78 upbm affinity estimate (log intensity, higher = more binding, comparable within an allelic series) | binding signal (NKX2-4 [3]): 9.81 upbm affinity estimate (log intensity, higher = more binding, comparable within an allelic series) | binding signal (NKX2-4 [5]): 9.84 upbm affinity estimate (log intensity, higher = more binding, comparable within an allelic series)

AGCGGCCA
binding signal (NKX2-4 [1]): 9.69 upbm affinity estimate (log intensity, higher = more binding, comparable within an allelic series) | binding signal (NKX2-4 [2]): 9.47 upbm affinity estimate (log intensity, higher = more binding, comparable within an allelic series) | binding signal (NKX2-4 [3]): 9.64 upbm affinity estimate (log intensity, higher = more binding, comparable within an allelic series) | binding signal (PITX2): 8.04 upbm affinity estimate (log intensity, higher = more binding, comparable within an allelic series) | binding signal (NKX2-4 [5]): 9.57 upbm affinity estimate (log intensity, higher = more binding, comparable within an allelic series)

CCCGGCGC
binding signal (NKX2-4 [1]): 9.45 upbm affinity estimate (log intensity, higher = more binding, comparable within an allelic series) | binding signal (NKX2-4 [2]): 9.31 upbm affinity estimate (log intensity, higher = more binding, comparable within an allelic series) | binding signal (PAX4 [9]): 9.17 upbm affinity estimate (log intensity, higher = more binding, comparable within an allelic series) | binding signal (PAX4 [10]): 9.1 upbm affinity estimate (log intensity, higher = more binding, comparable within an allelic series) | binding signal (NKX2-4 [3]): 9.49 upbm affinity estimate (log intensity, higher = more binding, comparable within an allelic series) | binding signal (ALX3 [11]): 7.83 upbm affinity estimate (log intensity, higher = more binding, comparable within an allelic series) | binding signal (PAX4 [12]): 9.2 upbm affinity estimate (log intensity, higher = more binding, comparable within an allelic series) | binding signal (PAX4 [13]): 9.03 upbm affinity estimate (log intensity, higher = more binding, comparable within an allelic series) | binding signal (ALX3 [14]): 7.67 upbm affinity estimate (log intensity, higher = more binding, comparable within an allelic series) | binding signal (NKX2-4 [5]): 9.55 upbm affinity estimate (log intensity, higher = more binding, comparable within an allelic series) | binding signal (PAX4 [15]): 9.02 upbm affinity estimate (log intensity, higher = more binding, comparable within an allelic series) | binding signal (VAX1 [16]): 7.45 upbm affinity estimate (log intensity, higher = more binding, comparable within an allelic series) | binding signal (ALX3 [17]): 7.69 upbm affinity estimate (log intensity, higher = more binding, comparable within an allelic series) | binding signal (ALX3 [18]): 7.67 upbm affinity estimate (log intensity, higher = more binding, comparable within an allelic series) | binding signal (VAX1 [19]): 7.15 upbm affinity estimate (log intensity, higher = more binding, comparable within an allelic series) | binding signal (PAX4 [20]): 9.13 upbm affinity estimate (log intensity, higher = more binding, comparable within an allelic series) | binding signal (ALX3 [21]): 7.82 upbm affinity estimate (log intensity, higher = more binding, comparable within an allelic series) | binding signal (VAX1 [22]): 7.47 upbm affinity estimate (log intensity, higher = more binding, comparable within an allelic series)

CTGCGTCC
binding signal (NKX2-4 [1]): 9.76 upbm affinity estimate (log intensity, higher = more binding, comparable within an allelic series) | binding signal (NKX2-4 [2]): 9.72 upbm affinity estimate (log intensity, higher = more binding, comparable within an allelic series) | binding signal (NKX2-4 [3]): 9.74 upbm affinity estimate (log intensity, higher = more binding, comparable within an allelic series) | binding signal (NKX2-4 [5]): 9.78 upbm affinity estimate (log intensity, higher = more binding, comparable within an allelic series)

GCGGGCCC
binding signal (NKX2-4 [1]): 9.61 upbm affinity estimate (log intensity, higher = more binding, comparable within an allelic series) | binding signal (NKX2-4 [2]): 9.54 upbm affinity estimate (log intensity, higher = more binding, comparable within an allelic series) | binding signal (NKX2-4 [3]): 9.63 upbm affinity estimate (log intensity, higher = more binding, comparable within an allelic series) | binding signal (NKX2-4 [5]): 9.68 upbm affinity estimate (log intensity, higher = more binding, comparable within an allelic series)

GTCTCGCA
binding signal (NKX2-4 [1]): 9.7 upbm affinity estimate (log intensity, higher = more binding, comparable within an allelic series) | binding signal (NKX2-4 [2]): 9.57 upbm affinity estimate (log intensity, higher = more binding, comparable within an allelic series) | binding signal (NKX2-4 [3]): 9.65 upbm affinity estimate (log intensity, higher = more binding, comparable within an allelic series) | binding signal (NKX2-4 [5]): 9.64 upbm affinity estimate (log intensity, higher = more binding, comparable within an allelic series)

CCCTCATA
binding signal (NKX2-4 [1]): 11.6 upbm affinity estimate (log intensity, higher = more binding, comparable within an allelic series) | binding signal (NKX2-4 [2]): 11.8 upbm affinity estimate (log intensity, higher = more binding, comparable within an allelic series) | binding signal (NKX2-4 [3]): 11.5 upbm affinity estimate (log intensity, higher = more binding, comparable within an allelic series)
